According to PubChem BioAssay AID623959 (National Center for Advancing Translational Sciences (NCATS), 2012):
The whole screen tested about 1,400 compounds, of which fewer than 10 were called active. Not shown: some 8% with an inconclusive outcome. Calls come from the whole dose curve; as a rule, active = well fitted curve in the direction sought with a large enough effect; inconclusive = small, poorly fitted or top-dose-only effect, or another doubt; inactive = no such curve, though single readings can be large or run the other way. These entries were drawn from the full list. Where a call stands in place of a potency, no number is given.

Target: Transient receptor potential cation channel subfamily V member 1 (Homo sapiens) (UniProt Q8NER1)
Sequence (Q8NER1 whole entry, looked up): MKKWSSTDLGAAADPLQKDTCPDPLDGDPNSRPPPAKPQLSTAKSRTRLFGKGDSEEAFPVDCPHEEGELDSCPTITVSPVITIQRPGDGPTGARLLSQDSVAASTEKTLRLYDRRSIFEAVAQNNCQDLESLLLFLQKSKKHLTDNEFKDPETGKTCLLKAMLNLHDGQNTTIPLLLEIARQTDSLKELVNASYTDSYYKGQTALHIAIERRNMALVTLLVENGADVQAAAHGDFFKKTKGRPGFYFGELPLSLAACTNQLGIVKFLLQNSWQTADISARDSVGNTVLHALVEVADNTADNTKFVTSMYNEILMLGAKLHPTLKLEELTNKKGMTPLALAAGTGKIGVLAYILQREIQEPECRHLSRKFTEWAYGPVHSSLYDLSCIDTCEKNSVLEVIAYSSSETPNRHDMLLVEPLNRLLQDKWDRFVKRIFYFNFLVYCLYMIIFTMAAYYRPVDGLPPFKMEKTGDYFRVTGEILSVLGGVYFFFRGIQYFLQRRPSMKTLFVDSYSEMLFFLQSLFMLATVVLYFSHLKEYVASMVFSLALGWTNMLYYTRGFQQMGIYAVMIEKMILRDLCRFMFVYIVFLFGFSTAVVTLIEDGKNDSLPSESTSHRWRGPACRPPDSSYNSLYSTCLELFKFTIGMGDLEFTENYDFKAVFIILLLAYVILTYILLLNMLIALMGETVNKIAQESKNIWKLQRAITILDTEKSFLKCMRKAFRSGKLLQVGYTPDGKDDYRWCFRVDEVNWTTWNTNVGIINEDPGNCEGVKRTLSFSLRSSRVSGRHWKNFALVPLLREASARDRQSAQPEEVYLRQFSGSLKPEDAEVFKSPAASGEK
Assay: qHTS Assay for Compounds that Act as Potentiators of the Vanilloid Receptor 1: Hit Validation
Conditions: TRPV1-expressing cells, Fluo-8 calcium influx, capsaicin EC20; series mostly up to 42.1 µM
From the text: The transient receptor potential ion channel, family V, number 1, (TRPV1) is one of the most important molecular transducers of painful stimuli and a potential target for analgesic drug development. Although recent clinical trials with orthosteric antagonists have not produced a successful drug because of a hyperthermia side effect and their tendency to block thermal noxious pain, this ion channel is undeniably well placed in the pain pathway, and the idea of blocking pain signals before they enter the CNS is an excellent concept and of proven efficacy when TRPV1 agonists are used. We propose a new approach involving allosteric modulation to impose an activity-dependent constraint within the context of inflammation and tissue damage that would alter the responsiveness of the channel in a way that an orthosteric vanilloid antagonist cannot achieve. We believe that the allosteric modulator approach has not been explored for this target. The main goal of this proposal is to identify additional, new, potent allosteric modulators of TRPV1 that can be used to investigate TRPV1 function. Our recent report provides evidence of proof of concept, but the compounds are just at the edge of utility in terms of potency. […] The question of whether they can be used as analgesic agents is complex, but if suitable compounds are identified then testing for analgesic properties will be conducted. Compounds identified as agonists were re-tested in the primary screen for hit validation. NIH Chemical Genomics Center [NCGC] NIH Molecular Libraries Probe Centers Network [MLPCN] MLPCN Grant: MH089480 Assay Submitter (PI): Michael Iadarola, National Institute of Dental and Cranofacial Research
Upon TRPV1 activation in TRPV1 cells, the channel opens and extracellular cations flow through the channel into the cytosol. A calcium binding dye (Fluo-8) becomes fluorescent when bound to calcium. This dye is pre-loaded into cells and is used as a marker for calcium influx. The amount of accumulated calcium is precisely quantified using the FDSS kinetic reader and the calcium dye. For the HTS assay, freshly prepared cells are plated at a density of 2000/well in 3 ul medium in 1536-well plates and cultured overnight at 35.5C. Cells will be loaded with 1 ul of the homogeneous calcium dye (ABD Bioquest) at room temperature for 40 to 90 minutes. Plates will be loaded into the FDSS kinetic reader and a 1 sec / cycle for 10 second baseline signal will be measured. Compound library will then be added with a pintool at 23 nl and measured kinetically for 3 minutes. This portion of the read is considered the agonist portion of the screen. Following the 3 minutes of incubation, an on board pipettor will deliver 1 ul of capsaicin for a final concentration equal to the EC20. Signal will be measured kinetically for an additional 2 minutes. This portion of the read is considered the allosteric enhancer portion of the screen. The FDSS reader has a standard filter set capable of measuring calcium bound Fluo-8 (ex=480 and em=520 nm).
Potency is the fitted concentration of half-maximal effect.

SMILES	Potency
Cc1ccc(NC(=O)c2cc(S(=O)(=O)N3CCOCC3)ccc2F)c(C)c1	inactive
Cc1ccc(NCc2n[nH]c(=S)n2-c2ccccc2)c(C)c1	inactive
CCC(=O)N(CCc1ccccc1)Cc1cc2cccc(C)c2[nH]c1=O	inactive
Cc1ncsc1CCC(=O)N1CCCC(Nc2ccc(C(C)C)cc2)C1 (stereo unspecified)	inactive
C=CCOc1c(Br)cc(CNc2ccc3[nH]c(=O)[nH]c3c2)cc1OCC	inactive
Cn1nc(CC(=O)Nc2ccc3c(c2)OCCO3)c2ccccc2c1=O	inactive
O=C(O/N=C1\CCS(=O)(=O)c2sccc21)c1c(F)cccc1F	inactive
CCN(CC)S(=O)(=O)c1ccc(/C=C/C(=O)Nc2cccc(F)c2)cc1	inactive
Cc1ccc(OCC(=O)c2c[nH]c3ccccc23)c([N+](=O)[O-])n1	inactive
Cc1ccc2c(c1)[C@H]1[C@H](CO2)[C@H](c2ccccc2)[C@]2(C)C(=O)Nc3cc(Cl)ccc3C(=O)N12	inactive
Cc1cc(NS(=O)(=O)c2ccc(NC(=O)COc3ccc(Cl)cc3)cc2)no1	inactive
CCC(C)Sc1cccc(-c2nc3ccc(Cl)cn3c2NCc2ccccc2)c1 (stereo unspecified)	inactive
Cc1c(Cl)ccc2sc(NC(=O)c3ccco3)nc12	inactive
CCOc1ccc(NS(=O)(=O)c2ccc(OCC(=O)NCCCOC)cc2)cc1	inactive
Cc1cc(C)cc(Oc2nc3ccccn3c(=O)c2/C=C(\C#N)C(=O)NC2CCS(=O)(=O)C2)c1 (stereo unspecified)	inactive
COc1cccc(/C=C/C(=O)Nc2cccc(C(C)=O)c2)c1OC	inactive
CCc1ccc(/C=N/NC(=O)c2c[nH]c3ccccc23)s1	inactive
CN(c1ccccc1)S(=O)(=O)c1ccc(Cl)c(C(=O)NCCc2c[nH]c3ccccc23)c1	inactive
Cc1oc(-c2cccs2)nc1CS(=O)CC(=O)NCCc1ccccc1 (stereo unspecified)	inactive
CC(C)(C)c1ccc(C(=O)NNC(=O)C2CCCCC2)cc1	inactive
CCCCn1c(=O)[nH]c(=O)c2c1nc(-c1ccc(OC)c(Br)c1)n2CC(C)C	inactive
Cc1ccc(/C=C2\CCC3=C2OC(N)=C(C#N)C3c2ccc(C)cc2)cc1 (stereo unspecified)	8.05 µM (active)

SMILES	Potency
COc1ccccc1Nc1ncnc2c1cnn2-c1cccc(C)c1	inactive
Nn1c(Cc2ccccc2)nc2cc(Cl)ccc2c1=O	inactive
CCc1ccc(OCCCC(=O)NCc2ccccc2)cc1	inactive
O=S(=O)(c1ccc2c(c1)OCCO2)N1CCN(c2cccc(Cl)c2)CC1	inactive
COc1ccc(C(=O)Nc2ccc3ncccc3c2)cc1	inactive
CCCCC(=O)Nc1ccc(C(=O)Nc2ccc(S(=O)(=O)N3CCCC3)cc2)cc1	inactive
CC(=O)c1cccc(NC(=O)N2C3CCC2CC(NC(=O)Nc2ccccc2)C3)c1 (stereo unspecified)	inactive
Cc1nnc(SCC(=O)N(C)CC(=O)Nc2ccc(F)cc2)n1Cc1ccccc1	inactive
O=C(Nc1ccccc1)Nc1nnc(SCc2ccc(Cl)cc2)s1	inactive
CCc1ccccc1NC(=O)CCC(=O)c1cccs1	inactive
CC(C)C[C@H](NC(=O)c1nc[nH]c1C(=O)N1CCC(C)CC1)C(=O)OCc1ccccc1	inactive
N#Cc1ccccc1N1CCN(C(=O)c2ccc(NC(=O)c3ccc(Br)o3)cc2)CC1	inactive
COc1cc(OC)c(NC(=O)CCc2nc(-c3ccc(C)cc3)no2)cc1Cl	inactive
CCOC(=O)c1c(C)c(C(=O)NCC2CCCO2)c(C)n1C (stereo unspecified)	inactive
Cc1sc2ncn(CC(=O)Nc3cccc(S(N)(=O)=O)c3)c(=O)c2c1-c1ccccc1	inactive
CCn1c(Cc2c(C)[nH]c3ccccc23)nnc1SCC(=O)NCc1ccccc1	inactive
CC(=O)c1cc(-c2ccc(F)cc2)n(CCC(=O)Nc2cccnc2)c1C	inactive
Cc1cnc(NC(=O)c2cc3c(s2)CCCC3)s1	inactive
O=C(NNC(=O)c1cccc(O)c1)Nc1ccc([N+](=O)[O-])cc1	inactive
COc1ccc(S(=O)(=O)N2CCCC2)cc1C(=O)O	inactive
COc1ccc(C(C#N)c2cnccn2)cc1OC (stereo unspecified)	inactive
CCC(=O)Nc1cccc(NC(=O)c2ccc3c(c2)OCCO3)c1	inactive

SMILES	Potency
CC(=O)NS(=O)(=O)c1ccc(NC(=O)CC(C)c2ccccc2)cc1 (stereo unspecified)	inactive
CCc1cccc(C)c1NC(=S)N(CCCN1CCN(C)CC1)Cc1cccs1	inactive
CCOC(=O)C1=C(O)C(=O)N(CCCn2ccnc2)C1c1ccc(C)cc1 (stereo unspecified)	inactive
O=[N+]([O-])C1C(c2ccccc2)=NOC1c1ccccc1O (stereo unspecified)	inactive
Cc1cccc(C)c1OCC(=O)Nc1cccc(S(=O)(=O)N2CCCC2)c1	inactive
O=C(/C=C/c1cccc2ccccc12)N1CCOCC1	inactive
C(=N\Nc1nn2cnnc2c2ccccc12)/c1ccco1	inactive
COc1cc(C)nc(-c2csc(C)n2)n1	inactive
O=C(O)c1coc2ccccc12	inactive
CCOC(=O)N/N=C1\CCS(=O)(=O)c2ccc(Cl)cc21	inactive
O=C1c2ccc(Oc3ccc([N+](=O)[O-])cc3)cc2C(=O)N1CCCO	inactive
CC(C)(C)c1ccc(/C=C/C(=O)Nc2ccncc2)cc1	inactive
Cc1cccc(-n2c(=O)[nH]c3c(C(N)=O)nc(CC(C)C)nc32)c1	inactive
COc1ccc(CNC(=O)C2(CC3CC(c4ccccc4)=NO3)CCN(C(=O)C3CCCC3)CC2)cc1 (stereo unspecified)	inactive
CC(=O)c1cccc(NC(=S)NCCc2ccc(Cl)cc2)c1	inactive
N=C1/C(=C\c2ccc(-c3ccc(C(=O)O)cc3)o2)C(=O)N=C2SC=C(c3ccccc3)N12	inactive
CC(C)(C)C(=O)NNC(=O)c1ccc(Oc2cc(Cl)cc(Cl)c2)o1	inactive
COc1ccc(OC)c(NC(=O)CCN2C(=O)c3ccccc3C2=O)c1	inactive
CC(=O)c1ccc(Nc2ncnc3c2oc2ccccc23)cc1	inactive
Cc1c(N=c2scc(-c3ccccc3)n2C)c(=O)n(-c2ccccc2)n1C	inactive
CCN1C(=O)[C@@H]2[C@@H](c3ccc(-c4ccc(F)cc4)cc3)N3CCCC[C@@]3(C(=O)OC)[C@@H]2C1=O	inactive
CCN1C(=O)[C@@H]2[C@H](C1=O)[C@@H]1C(=O)Nc3ccccc3C(=O)N1[C@@H]2c1ccc(Br)cc1	inactive

SMILES	Potency
Cc1ccc(S(=O)(=O)NCC(c2cccnc2)N2CCOCC2)cc1 (stereo unspecified)	inactive
CCNC(=O)NC(=O)C(C)OC(=O)c1cccn1C (stereo unspecified)	inactive
COc1ccc(CNC(=O)CCSc2ccc(F)cc2)cc1OC	inactive
NNC(=O)C1COc2cc3ccccc3cc2O1 (stereo unspecified)	inactive
O=C(CSc1nnc(Cc2ccccc2)o1)NC1CC2CCC1C2 (stereo unspecified)	inactive
Cn1c(=O)c2c(-c3ccccc3F)c3c(nc2n(C)c1=O)-c1ccccc1C3O (stereo unspecified)	inactive
Cn1cccc1C(=O)NC(=O)COC(=O)c1cc([N+](=O)[O-])ccc1Cl	inactive
COc1ccc(NC(=O)CCCSc2nc(-c3ccco3)cc(C(F)(F)F)n2)cc1OC	inactive
CCOC(=O)C(C(=O)OCC)c1cc(Br)c2noc3c2c1C(=O)c1ccccc1-3	3.6 µM (active)
CN1CCN(S(=O)(=O)c2ccc(NC(=O)c3ccc(F)cc3)cc2)CC1	inactive
CCOc1ccc(-c2cccc(NS(=O)(=O)c3cc([N+](=O)[O-])ccc3Cl)c2)nn1	inactive
O=C(O)c1ccc(Br)cn1	inactive
CC(C)c1ccc(OCC(=O)Nc2ccncc2)cc1	inactive
O=C(N/N=C/c1cccnc1)c1ccc2c(c1)OCO2	inactive
Cc1cccc(NC(=S)NCC(c2cccnc2)N(C)C)c1C (stereo unspecified)	inactive
COc1ccc(C(=O)NC(CC(C)C)C(=O)O)cc1OC (stereo unspecified)	inactive
CCOC(=O)/C=C1\CN(CCC(C)C)S(=O)(=O)c2ccccc21	inactive
COc1ccc(N=Nc2c(C)[nH][nH]c2=O)cc1	inactive
CC(=O)N1CCN(c2ccc(NC(=O)C(c3ccccc3)c3ccccc3)cc2)CC1	inactive
Cc1ccc(NC(=O)CCn2nc(C)cc2C)cc1	inactive
CC(C)(C)OC(=O)NCCCC[C@H](NC(=O)c1nc[nH]c1C(=O)NCc1ccc(CNC(=O)OC(C)(C)C)cc1)C(=O)OC(C)(C)C	inactive
O=C(Cc1cccs1)Nc1cccc(-c2ccc3nncn3n2)c1	inactive

SMILES	Potency
CC(=O)c1cccc(Nc2nc(-c3ccccc3)nc3ccccc23)c1	inactive
CCCCCC(=O)NC(NC(=S)N1CCOCC1)C(Cl)(Cl)Cl (stereo unspecified)	inactive
COc1ccc(NC(=O)c2ccc(Br)c(S(=O)(=O)N3CCOCC3)c2)cc1	inactive
COc1ccccc1-c1cc2ccccc2[nH]1	inactive
COc1ccc(C(=O)Nc2ccc3ccccc3c2)cc1	inactive
CC(C)NC(=O)COC(=O)c1ccc(O)cc1	inactive
Cc1c(=O)n(OCc2ccccc2F)c2ccccc2[n+]1[O-]	inactive
CCO[C@H]1OC(C(=O)NC2CC2)=C[C@@H](c2c[nH]c3ccccc23)[C@@H]1CCCO	inactive
COc1ccc([C@@H]2CC=C(C(=O)O)[C@H](c3cccc(Cl)c3)N2S(=O)(=O)c2ccc(Cl)cc2)cc1	inactive
COC(=O)CCC(=O)OC1(C)C(=O)C=C2C=C(C3CC3)N(c3ccccc3)C=C2C1=O (stereo unspecified)	inactive
CCN(CC(=O)Nc1ccccc1OC)CC(=O)Nc1sccc1C#N	inactive
COc1ccc(Cc2c(N)nc(C)nc2N)cc1	inactive
Cc1cc(C)c(NS(=O)(=O)c2ccc(NC(=O)CCC(=O)O)cc2)c(C)c1	inactive
CC(=O)NCC(=O)N(Cc1ccco1)C1(C(=O)NC2CCCC2)CCCCC1	inactive
CCc1ccc(/C=C2/SC(N3CCOCC3)=NC2=O)cc1	inactive
Cc1ccc(NC(=O)CCS(=O)(=O)c2ccc3c(c2)NC(=O)C(C)S3)cc1Cl (stereo unspecified)	inactive
COCCNC(=O)CSc1nc2ccccc2c(=O)n1CC1CCCO1 (stereo unspecified)	inactive
COC(=O)C(C(=O)Nc1nc2ccccc2s1)C1CCCC1 (stereo unspecified)	inactive
